Results published in PubChem BioAssay AID1117267 (The Scripps Research Institute Molecular Screening Center, 2014).
Out of some 92,000 compounds screened, about 1,200 (1.3%) were called active.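 Rule for the calls: active = activation above the mean of all tested compounds plus 3 SD (cut at about 9.5% in these data); inactive = the rest.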 The entries come from a sample that favours actives as a whole.

Assay: TTR transcription activators in neuroblastoma reporter cells, primary screen, cell-based, luminescence, SH-SY5Y, TTR promoter Gaussia luciferase (AID 1117267);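 note: cells exposed to compounds for one day before reading; 0% = median of all test compound wells on the plate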
Settings: at 16.7 µM, hits give high values, 100% = recombinant luciferase protein wells

activation, active:
CCOC(=O)c1c(NC(=O)c2ccc(Br)o2)sc2c1CCCC2 12.3%
Cc1c(NS(=O)(=O)c2ccc(NC3CCCC3)c([N+](=O)[O-])c2)c(=O)n(-c2ccccc2)n1C 12.5%
Cc1nc(-c2ccc(Cl)cc2)sc1C(=O)NN 35.4%
CCOC(=O)c1cc(-c2ccc(Cl)s2)nc2c1c(C)nn2C 15.8%
CCCCc1cc(=O)oc2cc(C)cc(OCc3nn[nH]n3)c12 23.1%
Cc1ccccc1/[N+]([O-])=C/c1ccncc1 11%
N=c1ccn(CC(=O)NC(N)=O)c2ccccc12 10.4%

activation, inactive:
CCc1nn(CCCC(=O)Nc2ccc(C)c(C)c2)c(=O)c2cc3occc3n12 -0.44%
O=C1NC(=Nc2ccc(Cl)cc2)SC1Cc1cccc(Cl)c1Cl (centres undefined) -2.63%
Cc1ccc(Sc2cc(C(=O)c3ccccc3C(=O)O)ccc2[N+](=O)[O-])cc1 1.71%
Cc1cc(C)c(C#N)c(SCc2ccccc2C(=O)O)n1 5.37%
Cc1cccc(C)c1NC(=O)CN1CCN(c2ccc(F)cc2)CC1 1.02%
O=C(N/N=C/c1cccnc1)c1cc2ccccc2cc1O -0.26%
O=C1CC(Sc2ncn[nH]2)C(=O)N1c1ccccc1 (centres undefined) -1.83%
O=C(CN1CCCCC1)Nc1ccccc1C(=O)NC1CC1 2.49%
COC(=O)C[C@@H]1C=C[C@@H](NS(=O)(=O)c2cccc(OC)c2)[C@@H](CO)O1 2.56%
CC(=O)Oc1ccccc1C1=NN(C(C)=O)C(c2ccccc2)C1 (centres undefined) 1.26%
COC(=O)COc1ccc2oc(=O)cc(C)c2c1 -3.29%
O=C(CCC(=O)c1cccs1)NC1CCCCCC1 -2.1%
O=C1CN(C(=O)COC(=O)/C=C/c2ccc(F)cc2)c2ccccc2N1 0.24%
CCSc1nc(O)c(C(c2cccc(OC)c2)c2c(O)nc(SCC)[nH]c2=O)c(=O)[nH]1 1.15%
CC1CCN(S(=O)(=O)c2ccc(S(=O)(=O)NCc3cccnc3)cc2)CC1 1.06%
CC(=O)OCc1cc(=O)n(C)c(=O)n1C 1.42%
CCN([C@H](CO)C(C)C)S(=O)(=O)c1ccccc1Br 3.03%
COc1cc(NC(=S)N2CCCC(C)C2)cc(OC)c1OC (centres undefined) 4.11%
CC(=O)C[C@@H]1OC[C@H](C)N1S(=O)(=O)c1ccc(C)cc1 1.64%
Cn1c(=O)c(=O)n(C)c2cc(S(=O)(=O)NCCN3CCN(c4ccccc4F)CC3)ccc21 -0.31%
COc1ccc(-c2cc(C(=O)N/N=C/c3cccnc3)c3ccccc3n2)c(OC)c1 -1.67%
Nc1ccc2c(c1)C(O)c1ccc(Cl)cc1-2 (centres undefined) -0.84%
